# Measurements as given in publication PMC7862700, “An all-to-all approach to the identification of sequence-specific readers for epigenetic DNA modifications on cytosine”.
# Legend:
# Test in all cases: DAPPL (digital affinity profiling via proximity ligation, sequencing); 10 mM Tris-HCl pH 7.5, 50 mM NaCl, 1 mM DTT, 4% glycerol, room temperature, 30 min; GST-TFs on glutathione beads, 16-mer random dsDNA library, 0.1% formaldehyde crosslink after washing; high values mean tight binding
# [1] = biological target: T1, FLI1 (Homo sapiens, UniProt Q01543 1-452); conditions: protein: recombinant; tags: N-terminal GST; dsDNA, one strand shown
# T1 sequence: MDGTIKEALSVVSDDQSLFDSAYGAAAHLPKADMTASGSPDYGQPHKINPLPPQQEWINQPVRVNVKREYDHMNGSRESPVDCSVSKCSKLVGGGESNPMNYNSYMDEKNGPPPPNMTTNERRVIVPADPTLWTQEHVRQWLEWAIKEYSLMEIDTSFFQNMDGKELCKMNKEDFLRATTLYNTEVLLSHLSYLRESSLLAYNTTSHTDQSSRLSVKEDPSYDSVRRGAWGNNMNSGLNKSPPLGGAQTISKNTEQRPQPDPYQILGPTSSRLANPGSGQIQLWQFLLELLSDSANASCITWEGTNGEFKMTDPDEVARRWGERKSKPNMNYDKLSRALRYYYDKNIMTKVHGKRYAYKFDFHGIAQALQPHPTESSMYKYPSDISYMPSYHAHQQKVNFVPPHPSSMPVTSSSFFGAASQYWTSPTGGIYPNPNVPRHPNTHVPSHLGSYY
# Outline: (§1)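 After expression in yeast as GST fusions, human transcription factors were bound to glutathione beads, DNA-barcoded and mixed with a tag-only sample. The pools were incubated with 200 nmole of a 16-mer random double-stranded DNA library in Tris/NaCl/DTT/glycerol buffer (30 min, room temperature), washed and crosslinked with 0.1% formaldehyde. Proximity ligation with BsaI/T4 ligase ran for 1 h at 37 °C, before PCR amplification and sequencing on an Illumina NextSeq500. Binding signal is a hexamer's read frequency for a factor divided by its frequency for the tag-only sample.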
# [2] = biological target: T2, ELK1 (Homo sapiens, UniProt P19419 1-428); conditions: protein: recombinant; tags: N-terminal GST; dsDNA, one strand shown
# T2 sequence: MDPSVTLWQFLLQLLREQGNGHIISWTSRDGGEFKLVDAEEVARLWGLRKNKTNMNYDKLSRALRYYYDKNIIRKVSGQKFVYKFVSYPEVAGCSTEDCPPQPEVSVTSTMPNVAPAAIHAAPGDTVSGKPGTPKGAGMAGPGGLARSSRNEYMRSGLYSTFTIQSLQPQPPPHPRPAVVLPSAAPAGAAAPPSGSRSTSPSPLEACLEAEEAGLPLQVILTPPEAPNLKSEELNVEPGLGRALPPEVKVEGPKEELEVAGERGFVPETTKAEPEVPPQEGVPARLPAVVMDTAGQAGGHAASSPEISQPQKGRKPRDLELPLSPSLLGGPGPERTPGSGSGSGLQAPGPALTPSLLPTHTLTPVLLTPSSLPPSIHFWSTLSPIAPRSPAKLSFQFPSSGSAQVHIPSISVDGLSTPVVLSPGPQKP
# Outline: as §1
# [3] = biological target: T3, GABPA (Homo sapiens, UniProt Q06546 1-454); conditions: protein: recombinant; tags: N-terminal GST; dsDNA, one strand shown
# T3 sequence: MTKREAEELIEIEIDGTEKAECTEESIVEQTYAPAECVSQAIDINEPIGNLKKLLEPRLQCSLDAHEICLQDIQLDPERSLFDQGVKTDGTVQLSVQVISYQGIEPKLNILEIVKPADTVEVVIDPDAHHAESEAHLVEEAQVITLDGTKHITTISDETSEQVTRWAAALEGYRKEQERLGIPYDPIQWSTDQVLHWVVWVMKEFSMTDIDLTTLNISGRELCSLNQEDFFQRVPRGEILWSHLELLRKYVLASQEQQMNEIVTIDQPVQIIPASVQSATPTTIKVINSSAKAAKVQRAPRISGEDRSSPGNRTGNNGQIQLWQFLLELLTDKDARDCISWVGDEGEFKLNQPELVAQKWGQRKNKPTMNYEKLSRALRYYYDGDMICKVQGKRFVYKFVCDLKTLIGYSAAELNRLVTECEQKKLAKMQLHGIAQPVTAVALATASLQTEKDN
# Outline: as §1
# [4] = biological target: T4, ERG (Homo sapiens, UniProt P11308 1-479); conditions: protein: recombinant; tags: N-terminal GST; dsDNA, one strand shown
# T4 sequence: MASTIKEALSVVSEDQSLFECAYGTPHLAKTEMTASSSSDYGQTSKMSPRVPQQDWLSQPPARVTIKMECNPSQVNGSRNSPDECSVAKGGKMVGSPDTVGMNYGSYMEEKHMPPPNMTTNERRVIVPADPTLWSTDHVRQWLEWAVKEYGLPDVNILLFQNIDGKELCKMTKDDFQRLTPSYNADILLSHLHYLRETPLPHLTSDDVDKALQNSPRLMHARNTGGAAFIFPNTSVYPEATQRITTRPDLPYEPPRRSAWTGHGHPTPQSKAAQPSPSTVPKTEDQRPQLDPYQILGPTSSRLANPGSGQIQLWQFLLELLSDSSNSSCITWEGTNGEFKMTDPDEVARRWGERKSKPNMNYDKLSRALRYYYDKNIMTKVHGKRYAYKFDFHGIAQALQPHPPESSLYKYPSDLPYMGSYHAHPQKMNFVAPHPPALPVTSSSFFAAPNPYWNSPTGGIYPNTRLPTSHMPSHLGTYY
# Outline: as §1
# [5] = biological target: ELF1 (Homo sapiens, UniProt P32519 1-619); conditions: protein: recombinant; tags: N-terminal GST; dsDNA, one strand shown
# Sequence of ELF1 (P32519 whole entry): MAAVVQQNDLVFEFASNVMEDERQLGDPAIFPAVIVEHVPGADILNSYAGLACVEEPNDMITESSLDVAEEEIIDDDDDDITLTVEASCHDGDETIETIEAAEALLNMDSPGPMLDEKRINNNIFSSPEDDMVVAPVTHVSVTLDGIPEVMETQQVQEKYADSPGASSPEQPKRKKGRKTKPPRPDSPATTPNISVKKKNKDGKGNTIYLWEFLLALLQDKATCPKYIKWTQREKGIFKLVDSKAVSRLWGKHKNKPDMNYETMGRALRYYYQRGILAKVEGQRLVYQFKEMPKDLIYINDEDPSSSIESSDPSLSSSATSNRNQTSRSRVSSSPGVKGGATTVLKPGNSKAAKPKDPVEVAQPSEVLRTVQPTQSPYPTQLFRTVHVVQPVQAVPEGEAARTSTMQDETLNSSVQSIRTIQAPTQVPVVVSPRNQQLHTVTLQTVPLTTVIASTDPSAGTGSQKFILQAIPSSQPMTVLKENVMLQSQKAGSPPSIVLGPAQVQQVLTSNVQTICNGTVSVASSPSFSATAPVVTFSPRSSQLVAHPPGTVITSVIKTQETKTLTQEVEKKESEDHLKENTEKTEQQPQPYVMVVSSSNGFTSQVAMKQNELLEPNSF
# Outline: as §1
# [6] = biological target: T5, EHF (Homo sapiens, UniProt Q9NZC4 1-300); conditions: protein: recombinant; tags: N-terminal GST; dsDNA, one strand shown
# T5 sequence: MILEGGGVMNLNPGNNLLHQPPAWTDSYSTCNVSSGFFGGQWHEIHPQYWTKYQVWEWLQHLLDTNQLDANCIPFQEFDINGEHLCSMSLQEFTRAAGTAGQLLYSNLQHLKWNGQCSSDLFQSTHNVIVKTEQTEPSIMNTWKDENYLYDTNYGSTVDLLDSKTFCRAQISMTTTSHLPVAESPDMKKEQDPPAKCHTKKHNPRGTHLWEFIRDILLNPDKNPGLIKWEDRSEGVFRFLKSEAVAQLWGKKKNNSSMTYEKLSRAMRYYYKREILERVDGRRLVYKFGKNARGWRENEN
# Outline: as §1
# [7] = biological target: SPI1 (Homo sapiens, UniProt P17947 1-270); conditions: protein: recombinant; tags: N-terminal GST; dsDNA, one strand shown
# Outline: as §1
# [8] = biological target: SPIB (Homo sapiens, UniProt Q01892 1-262); conditions: protein: recombinant; tags: N-terminal GST; dsDNA, one strand shown
# Sequence of SPIB (Q01892 whole entry): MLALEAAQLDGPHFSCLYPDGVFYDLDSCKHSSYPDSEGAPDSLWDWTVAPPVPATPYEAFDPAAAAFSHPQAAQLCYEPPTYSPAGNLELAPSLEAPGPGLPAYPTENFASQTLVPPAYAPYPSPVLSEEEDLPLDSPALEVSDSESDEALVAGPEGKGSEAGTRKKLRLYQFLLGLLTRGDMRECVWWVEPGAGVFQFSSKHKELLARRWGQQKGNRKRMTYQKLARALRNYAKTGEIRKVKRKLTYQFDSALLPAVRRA
# Outline: as §1
# [9] = biological target: T6, ELK3 (Homo sapiens, UniProt P41970 1-407); conditions: protein: recombinant; tags: N-terminal GST; dsDNA, one strand shown
# T6 sequence: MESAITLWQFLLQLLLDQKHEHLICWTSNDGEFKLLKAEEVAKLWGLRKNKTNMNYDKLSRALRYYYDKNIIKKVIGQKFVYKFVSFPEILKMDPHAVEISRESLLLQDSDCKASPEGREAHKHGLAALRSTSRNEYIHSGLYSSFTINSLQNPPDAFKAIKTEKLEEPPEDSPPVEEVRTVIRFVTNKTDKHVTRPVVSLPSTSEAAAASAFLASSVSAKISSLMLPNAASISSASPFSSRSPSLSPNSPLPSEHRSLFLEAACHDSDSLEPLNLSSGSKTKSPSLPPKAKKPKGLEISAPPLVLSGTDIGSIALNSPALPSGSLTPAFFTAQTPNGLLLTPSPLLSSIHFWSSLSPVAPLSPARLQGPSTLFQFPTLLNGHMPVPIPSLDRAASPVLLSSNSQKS
# Outline: as §1
# [10] = biological target: T7, FEV (Homo sapiens, UniProt Q99581 1-238); conditions: protein: recombinant; tags: N-terminal GST; dsDNA, one strand shown
# T7 sequence: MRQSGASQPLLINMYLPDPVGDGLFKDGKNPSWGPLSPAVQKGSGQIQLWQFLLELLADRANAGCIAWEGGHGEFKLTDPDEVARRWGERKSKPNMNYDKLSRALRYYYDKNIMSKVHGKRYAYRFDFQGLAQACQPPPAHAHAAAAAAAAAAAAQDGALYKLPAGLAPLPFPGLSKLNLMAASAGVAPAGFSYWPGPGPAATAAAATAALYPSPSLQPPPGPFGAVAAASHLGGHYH
# Outline: as §1
# [11] = biological target: ETV5 (Homo sapiens, UniProt P41161 1-510); conditions: protein: recombinant; tags: N-terminal GST; dsDNA, one strand shown
# Sequence of ETV5 (P41161 whole entry): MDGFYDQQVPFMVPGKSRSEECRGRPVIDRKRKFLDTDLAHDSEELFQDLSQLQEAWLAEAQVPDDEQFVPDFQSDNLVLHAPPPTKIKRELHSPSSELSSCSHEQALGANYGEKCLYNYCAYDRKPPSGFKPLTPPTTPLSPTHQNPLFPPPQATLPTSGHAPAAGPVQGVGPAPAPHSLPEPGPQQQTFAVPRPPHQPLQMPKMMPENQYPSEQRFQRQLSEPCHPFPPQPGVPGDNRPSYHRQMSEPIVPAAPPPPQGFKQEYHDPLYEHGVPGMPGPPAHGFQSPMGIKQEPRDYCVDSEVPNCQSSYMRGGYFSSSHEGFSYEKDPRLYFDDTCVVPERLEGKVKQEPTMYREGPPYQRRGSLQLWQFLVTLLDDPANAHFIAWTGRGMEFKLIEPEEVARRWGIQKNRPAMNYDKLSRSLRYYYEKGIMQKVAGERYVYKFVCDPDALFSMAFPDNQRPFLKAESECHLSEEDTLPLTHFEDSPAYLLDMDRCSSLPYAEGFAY
# Outline: as §1
# [12] = biological target: HSF1 (Homo sapiens, UniProt Q00613 1-529); conditions: protein: recombinant; tags: N-terminal GST; chain copies: 3; dsDNA, one strand shown
# Sequence of HSF1 (Q00613 whole entry): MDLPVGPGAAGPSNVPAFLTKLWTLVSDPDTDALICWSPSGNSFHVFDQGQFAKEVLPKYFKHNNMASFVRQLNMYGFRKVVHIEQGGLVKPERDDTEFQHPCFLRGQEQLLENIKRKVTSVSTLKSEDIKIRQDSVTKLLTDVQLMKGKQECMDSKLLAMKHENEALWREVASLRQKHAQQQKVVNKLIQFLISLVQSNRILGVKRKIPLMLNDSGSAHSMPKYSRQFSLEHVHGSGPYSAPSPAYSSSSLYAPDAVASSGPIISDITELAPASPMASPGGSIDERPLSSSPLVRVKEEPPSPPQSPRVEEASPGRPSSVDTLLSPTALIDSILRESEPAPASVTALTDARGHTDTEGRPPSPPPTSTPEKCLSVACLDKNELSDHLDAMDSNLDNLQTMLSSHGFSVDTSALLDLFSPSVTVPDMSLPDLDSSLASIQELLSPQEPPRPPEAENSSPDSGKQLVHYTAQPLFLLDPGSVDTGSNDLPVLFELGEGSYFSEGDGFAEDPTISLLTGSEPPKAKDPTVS
# Outline: as §1
# [13] = biological target: T8, SPIC (Homo sapiens, UniProt Q8N5J4 1-248); conditions: protein: recombinant; tags: N-terminal GST; dsDNA, one strand shown
# T8 sequence: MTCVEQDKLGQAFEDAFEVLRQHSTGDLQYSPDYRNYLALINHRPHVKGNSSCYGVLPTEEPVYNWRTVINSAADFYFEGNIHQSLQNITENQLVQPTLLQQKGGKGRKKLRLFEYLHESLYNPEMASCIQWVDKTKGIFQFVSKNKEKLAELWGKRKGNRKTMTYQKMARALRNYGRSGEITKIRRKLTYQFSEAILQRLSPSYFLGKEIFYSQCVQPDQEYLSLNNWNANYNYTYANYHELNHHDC
# Outline: as §1
# [14] = biological target: ELF4 (Homo sapiens, UniProt Q99607 1-663); conditions: protein: recombinant; tags: N-terminal GST; dsDNA, one strand shown
# Sequence of ELF4 (Q99607 whole entry): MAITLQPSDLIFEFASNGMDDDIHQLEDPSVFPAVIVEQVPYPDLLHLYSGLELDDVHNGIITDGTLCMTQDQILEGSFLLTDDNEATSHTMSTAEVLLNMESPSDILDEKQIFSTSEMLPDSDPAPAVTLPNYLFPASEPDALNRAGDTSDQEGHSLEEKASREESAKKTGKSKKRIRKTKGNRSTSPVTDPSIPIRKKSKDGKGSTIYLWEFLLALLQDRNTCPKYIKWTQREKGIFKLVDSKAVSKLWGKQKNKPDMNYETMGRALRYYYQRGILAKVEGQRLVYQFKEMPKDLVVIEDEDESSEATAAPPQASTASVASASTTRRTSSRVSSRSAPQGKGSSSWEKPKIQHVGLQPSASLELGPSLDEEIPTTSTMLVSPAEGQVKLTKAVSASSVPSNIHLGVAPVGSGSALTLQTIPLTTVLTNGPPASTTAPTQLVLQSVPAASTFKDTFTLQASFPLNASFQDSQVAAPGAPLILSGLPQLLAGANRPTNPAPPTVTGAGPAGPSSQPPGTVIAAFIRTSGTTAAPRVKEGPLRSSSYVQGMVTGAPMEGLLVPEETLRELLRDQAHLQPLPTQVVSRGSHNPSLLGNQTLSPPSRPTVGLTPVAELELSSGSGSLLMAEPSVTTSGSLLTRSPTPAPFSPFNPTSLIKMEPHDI
# Outline: as §1
# [15] = biological target: T9, ELK4 (Homo sapiens, UniProt P28324-2 1-405); conditions: protein: recombinant; tags: N-terminal GST; dsDNA, one strand shown
# T9 sequence: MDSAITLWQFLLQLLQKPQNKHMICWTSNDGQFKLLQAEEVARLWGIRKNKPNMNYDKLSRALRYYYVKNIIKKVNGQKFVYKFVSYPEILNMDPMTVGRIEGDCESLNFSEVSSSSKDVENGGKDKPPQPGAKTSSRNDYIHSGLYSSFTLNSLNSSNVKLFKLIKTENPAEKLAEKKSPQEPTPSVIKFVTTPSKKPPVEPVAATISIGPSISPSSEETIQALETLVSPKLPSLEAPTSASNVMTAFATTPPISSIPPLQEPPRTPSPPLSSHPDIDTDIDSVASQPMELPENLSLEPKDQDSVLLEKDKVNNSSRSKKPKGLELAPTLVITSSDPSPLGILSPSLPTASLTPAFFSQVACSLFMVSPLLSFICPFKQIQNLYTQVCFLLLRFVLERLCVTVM
# Outline: as §1
# [16] = biological target: T10, ETV2 (Homo sapiens, UniProt O00321 1-342); conditions: protein: recombinant; tags: N-terminal GST; dsDNA, one strand shown
# T10 sequence: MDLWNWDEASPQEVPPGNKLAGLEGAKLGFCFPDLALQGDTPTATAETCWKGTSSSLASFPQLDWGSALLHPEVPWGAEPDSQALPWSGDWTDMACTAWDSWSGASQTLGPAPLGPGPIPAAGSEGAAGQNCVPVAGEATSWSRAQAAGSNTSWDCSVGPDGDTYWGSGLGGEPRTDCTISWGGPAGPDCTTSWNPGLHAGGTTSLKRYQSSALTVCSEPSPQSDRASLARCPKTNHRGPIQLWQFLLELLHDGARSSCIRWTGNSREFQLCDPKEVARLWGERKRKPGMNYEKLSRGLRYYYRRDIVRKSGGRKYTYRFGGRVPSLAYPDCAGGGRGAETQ
# Outline: as §1
# [17] = biological target: T11, ELF3 (Homo sapiens, UniProt P78545 1-371); conditions: protein: recombinant; tags: N-terminal GST; dsDNA, one strand shown
# T11 sequence: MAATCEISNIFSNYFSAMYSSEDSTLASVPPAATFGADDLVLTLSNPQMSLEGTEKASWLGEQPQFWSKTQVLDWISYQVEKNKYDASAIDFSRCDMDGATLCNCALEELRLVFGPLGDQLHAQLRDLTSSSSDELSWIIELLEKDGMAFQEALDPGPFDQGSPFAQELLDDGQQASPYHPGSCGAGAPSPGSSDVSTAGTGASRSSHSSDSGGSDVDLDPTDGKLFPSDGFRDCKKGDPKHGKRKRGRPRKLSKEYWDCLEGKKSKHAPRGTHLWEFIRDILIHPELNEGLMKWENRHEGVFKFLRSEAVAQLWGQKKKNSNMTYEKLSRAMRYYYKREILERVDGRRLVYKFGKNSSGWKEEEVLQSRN
# Outline: as §1
# [18] = biological target: ETV1 (Homo sapiens, UniProt P50549 1-477); conditions: protein: recombinant; tags: N-terminal GST; dsDNA, one strand shown
# Sequence of ETV1 (P50549 whole entry): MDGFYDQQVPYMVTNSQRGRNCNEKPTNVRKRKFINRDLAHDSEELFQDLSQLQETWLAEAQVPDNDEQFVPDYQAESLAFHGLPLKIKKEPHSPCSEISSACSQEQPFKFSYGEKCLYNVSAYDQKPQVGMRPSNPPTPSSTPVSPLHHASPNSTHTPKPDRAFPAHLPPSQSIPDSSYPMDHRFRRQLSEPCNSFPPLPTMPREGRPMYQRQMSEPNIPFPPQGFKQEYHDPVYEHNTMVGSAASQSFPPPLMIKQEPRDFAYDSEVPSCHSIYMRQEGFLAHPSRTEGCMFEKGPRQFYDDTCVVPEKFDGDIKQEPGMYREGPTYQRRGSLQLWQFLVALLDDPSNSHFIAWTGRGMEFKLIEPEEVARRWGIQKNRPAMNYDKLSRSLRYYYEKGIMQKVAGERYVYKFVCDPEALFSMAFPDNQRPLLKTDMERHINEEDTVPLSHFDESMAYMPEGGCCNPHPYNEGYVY
# Outline: as §1
sequence,measurement,setting,value
AGTTCC,binding signal,[1],"2.16 fold enrichment (6-mer frequency, TF over GST control)"
same,binding signal,[2],"2.17 fold enrichment (6-mer frequency, TF over GST control)"
same,binding signal,[3],"1.9 fold enrichment (6-mer frequency, TF over GST control)"
same,binding signal,[4],"2.2 fold enrichment (6-mer frequency, TF over GST control)"
same,binding signal,[5],"1.95 fold enrichment (6-mer frequency, TF over GST control)"
same,binding signal,[6],"2.11 fold enrichment (6-mer frequency, TF over GST control)"
same,binding signal,[7],"2.62 fold enrichment (6-mer frequency, TF over GST control)"
same,binding signal,[8],"2.36 fold enrichment (6-mer frequency, TF over GST control)"
same,binding signal,[9],"1.99 fold enrichment (6-mer frequency, TF over GST control)"
same,binding signal,[10],"1.96 fold enrichment (6-mer frequency, TF over GST control)"
same,binding signal,[11],"2.29 fold enrichment (6-mer frequency, TF over GST control)"
same,binding signal,[12],"1.34 fold enrichment (6-mer frequency, TF over GST control)"
same,binding signal,[13],"2.42 fold enrichment (6-mer frequency, TF over GST control)"
same,binding signal,[14],"1.97 fold enrichment (6-mer frequency, TF over GST control)"
same,binding signal,[15],"1.98 fold enrichment (6-mer frequency, TF over GST control)"
same,binding signal,[16],"1.88 fold enrichment (6-mer frequency, TF over GST control)"
same,binding signal,[17],"2.05 fold enrichment (6-mer frequency, TF over GST control)"
same,binding signal,[18],"2.21 fold enrichment (6-mer frequency, TF over GST control)"
